gsp antagonist = qHTS for Antagonists of gsp, the Etiologic Mutation Responsible for Fibrous Dysplasia/McCune-Albright Syndrome: qHTS | Potency, µM (doses to about 76.9 µM), actives largely listed as inhibitors | AID 624288, 2012 | gsp-mutant cells, cAMP HTRF, 30 min | 0.4% of 340,000 active; calls by dose curve; cell line not stated here;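 further: intracellular cAMP measured with PDE inhibitor Ro 20-1724 present during compound exposure; nearly all actives have a fitted effect of over 65% in size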
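Cells in G418 medium, seeded 16-24 h, 37C; buffer exchange to DPBS + 1 mM CaCl2, 0.5 mM MgCl2, 0.05% BSA; cpds in DMSO + […] (300 uM stock), 30 min 37C; HTRF cAMP detection.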
RXFP1 agonist = qHTS Assay for Agonists of the Relaxin Receptor RXFP1 | HEK293T-RXFP1 cAMP TR-FRET, 30 min; response scale: percent of porcine relaxin response, buffer zero | Relaxin receptor 1 (Homo sapiens), Q9HBX9 | 0.3% of 370,000 active | Potency, µM (series often up to 57.5 µM), actives largely listed as activators; further: nearly all actives have a fitted effect of over 60% in size
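Agonist response is measured as cAMP accumulation in an RXFP1-transfected HEK293T line under PDE4 inhibition. Values are scaled between buffer-only and 29 nM porcine relaxin, and EC50s come from standard Hill equation fits.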
gsp ag = qHTS for Agonist of gsp, the Etiologic Mutation Responsible for Fibrous Dysplasia/McCune-Albright Syndrome: qHTS | AID 624287, 2012 | 0.13% of 340,000 active | gsp mutant cells, cAMP HTRF, 30 min | Potency, µM (highest dose often 76.9 µM), most hits filed as activators; active means well fitted activation curve with a large enough effect; inconclusive means small, poorly fitted or top-dose-only effect, or another doubt; inactive means no such curve, though single readings can be large or run the other way; cell line not stated here;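 further: phosphodiesterase inhibitor Ro 20-1724 added with compounds to block cAMP breakdown; nearly all actives have a fitted effect of over 60% in size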
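Cells stably selected in G418 were plated at 2000/well, grown 16-24 hr, then given compounds in DMSO with the PDE inhibitor […] (300 uM solution added) for 30 min at 37C; cAMP was read by HTRF.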
p53 reactivation = qHTS assay for re-activators of p53 using a Luc reporter; H1299 p53-A138V BP100-luciferase reporter, luminescence, 24 h; Potency, µM (titrated, usually from 92.2 µM), usual class: activators; 0.063% of 320,000 active; AID 504706, 2011; further: nearly all actives have a fitted effect of over 45% in size
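H1299 (p53-null), stable ts p53-A138V + BP100-Luc; 1000 cells/well, Opti-MEM/10% FBS; cpd 4 pt, 1:5; 24 h, 37 deg C, 5% CO2; detection reagent 10 min RT; luminescence.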
RXFP1 antag = qHTS Assay for Antagonists of the Relaxin Receptor RXFP1 | Relaxin receptor 1 (Homo sapiens), Q9HBX9 | HEK293-RXFP1, relaxin-stimulated cAMP HTRF, 30 min; active compounds read low | activity change, negative = inhibition, % at 57.5 µM | 0.59% of 350,000 active;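 active means activity change of -60% or lower, but not beyond a set lower limit; inconclusive means change between -60% and -40%, or beyond the set limit; inactive means change above -40%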
Tb PFK block = qHTS Assay to Find Inhibitors of T. brucei phosphofructokinase. ATP-dependent 6-phosphofructokinase (Trypanosoma brucei brucei), O15648. T. brucei PFK, ADP-Glo luminescence. Potency, µM (titrated, usually from 57.5 µM), most hits filed as inhibitors. 0.17% of 330,000 active. AID 485367, 2010; further: nearly all actives have a fitted effect of over 60% in size
Target sequence (O15648 whole entry, looked up): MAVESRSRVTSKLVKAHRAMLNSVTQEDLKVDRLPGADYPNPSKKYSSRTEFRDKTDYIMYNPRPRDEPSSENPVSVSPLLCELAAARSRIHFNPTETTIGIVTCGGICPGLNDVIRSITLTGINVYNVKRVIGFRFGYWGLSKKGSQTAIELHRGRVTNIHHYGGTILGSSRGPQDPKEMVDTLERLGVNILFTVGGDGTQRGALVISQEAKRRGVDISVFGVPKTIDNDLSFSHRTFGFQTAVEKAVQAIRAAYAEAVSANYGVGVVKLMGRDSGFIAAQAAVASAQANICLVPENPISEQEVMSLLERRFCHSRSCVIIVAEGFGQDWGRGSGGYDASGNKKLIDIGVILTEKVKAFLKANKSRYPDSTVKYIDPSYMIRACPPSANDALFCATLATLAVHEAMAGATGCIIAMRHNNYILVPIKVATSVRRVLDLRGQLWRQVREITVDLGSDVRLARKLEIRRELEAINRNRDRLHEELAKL
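Luminescent ADP detection (ADP-Glo, two-step: ATP depletion then ADP-to-ATP conversion for luciferase) reported PFK activity after 45 min room-temperature reaction of 1.25 nM enzyme with 0.5 mM F6P and 0.1 mM ATP at pH 8.0.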
Of the large screens only hits and unclear results are named; the others gave an inactive call. Sampled rows, rich in hits. Any-hit rate of the full collection: about 1.1%. Unless noted, the call rests on the fitted dose curve; in most records, active means well fitted curve in the direction sought with a large enough effect; inconclusive means small, poorly fitted or top-dose-only effect, or another doubt; inactive means no such curve, though single readings can be large; an effect the other way counts as inactive or inconclusive.

Cc1c(C(=O)N(C)Cc2ccccc2)sc2nc(-c3ccc(F)cc3)cn12	RXFP1 antag -68 (no result: gsp antagonist, gsp ag, p53 reactivation, Tb PFK block)
COc1ccc(-c2csc(NC(=O)c3ccccc3NS(=O)(=O)c3ccc(F)c(F)c3)n2)cc1	gsp antagonist 32µM
CCCOC(=O)C1C2C=CC3(CN(c4cccc(Cl)c4)C(=O)C13)O2 (stereo unspecified)	none
COc1ccc(OCC(=O)NNc2c3ccccc3nc3ccccc23)cc1	gsp antagonist 32µM
COc1ccc(CC(=O)Nc2cccc(-c3nnc(-c4ccc(C)cc4)o3)c2)cc1OC	gsp antagonist inconclusive
O=C(Nc1cc(S(=O)(=O)N2CCOCC2)ccc1O)c1ccc(S(=O)(=O)N2CCCCC2)cc1	gsp antagonist 8.9µM (no result: RXFP1 agonist)
COc1ccc(CC(=O)Nc2cccc(-c3nnc(-c4cccc(C)c4)o3)c2)cc1OC	gsp antagonist 31.6µM
Cn1ncc(Cl)c1C(=O)N1CCN(S(=O)(=O)c2ccc(F)cc2)CC1	none
COc1c2ccoc2c(OC[C@@H](O)C(C)(C)O)c2oc(=O)ccc12	none (no result: RXFP1 antag)
O=C(CN1C(=O)c2cccc3cccc(c23)C1=O)NCCN1CCOCC1	RXFP1 agonist 14µM, gsp ag inconclusive
CCN(CC(=O)NCc1cccs1)C(=O)CCc1c[nH]c2ccccc12	none
CCn1c(=O)cc(OCC(=O)N2CCN(c3cccc(C(F)(F)F)c3)CC2)c2ccccc21	gsp antagonist inconclusive
COc1ccccc1N1CCN(CC(O)COc2ccc(C)cc2C(C)(C)C)CC1 (stereo unspecified)	RXFP1 antag -83 (no result: gsp antagonist, gsp ag, p53 reactivation, Tb PFK block)
CCc1ccc(CN(Cc2ccco2)C(=O)c2ccc(OC)cc2)cc1	RXFP1 antag -63 (no result: gsp antagonist, gsp ag, p53 reactivation, Tb PFK block)
COc1ccccc1N1CCN(CC(O)COc2cc(C)cc(C)c2)CC1 (stereo unspecified)	none (no result: gsp antagonist, gsp ag, p53 reactivation, Tb PFK block)
CCOC(=O)c1cccc(NC(=O)c2cc3sccc3n2C)c1	gsp antagonist 35µM, p53 reactivation inconclusive
CC[n+]1c(/C=C/c2ccc(N(C)C)cc2)ccc2ccccc21	gsp antagonist inconclusive, RXFP1 antag -91
O=C1CSc2ccc(C(=O)Nc3cccc(S(=O)(=O)Nc4ccc(Br)cc4)c3)cc2N1	gsp antagonist 40µM, Tb PFK block inconclusive
Clc1ccc(CN2CCc3c([nH]c4ccccc34)C2)cc1Cl	RXFP1 antag -64, Tb PFK block inconclusive
Cc1cc(NC(=O)COC(=O)CCNS(=O)(=O)c2c(Cl)cccc2Cl)no1	RXFP1 antag -69
COc1ccc2cc(CNCCOCCOCCNCc3ccc4cc(OC)ccc4c3)ccc2c1	RXFP1 antag -89 (no result: RXFP1 agonist, p53 reactivation, Tb PFK block)
CC(Cc1ccccc1)C(=O)N[C@@H](CO)Cc1ccccc1 (stereo partly specified)	none (no result: gsp ag, RXFP1 antag)
CCc1ccccc1NC(=O)CNC(=O)c1cc(C2CC2)nc2c1cnn2C(C)C	none
CC(=O)Nc1ccc(S(=O)(=O)N2CCC(NC(=O)C(Cc3cccn3C)NC(C)=O)CC2)cc1 (stereo unspecified)	none
CCc1cc(C(=O)N2CCCC(N3CCN(c4cccc(C(F)(F)F)c4)CC3)C2)n(C)n1 (stereo unspecified)	none
O=C1/C(=C/c2cccnc2)Oc2cc(OS(=O)(=O)c3ccc(F)cc3)ccc21	gsp antagonist inconclusive
O=[N+]([O-])c1ccc(S(=O)Cc2ccccc2)c([N+](=O)[O-])c1 (stereo unspecified)	RXFP1 antag -103 (no result: RXFP1 agonist, p53 reactivation, Tb PFK block)
Clc1ccccc1C(c1ccccc1)(c1ccccc1)n1ccnc1	gsp antagonist inconclusive, RXFP1 antag -94 (no result: gsp ag)
CC(C)Cn1c(=O)c2c(nc3n2CCS3)n(C)c1=O	none
CCOc1cc2[nH]c(=S)n(CCOC)c(=O)c2cc1OCC	gsp ag 4.5µM, RXFP1 antag inconclusive
Cc1ccc(-n2ncc3c(N4CCCC4)ncnc32)c(C)c1	none
CCOC(=O)c1ccccc1NC(=O)CN(c1ccccc1)S(=O)(=O)c1ccc(OCC)cc1	none (no result: gsp antagonist, gsp ag, p53 reactivation, RXFP1 antag, Tb PFK block)
CC(C)CCN1CC(=O)N2Cc3[nH]c4ccccc4c3C[C@H]2C1=O	none
COCCCNC(=O)c1ccc2c(c1)N(Cc1ccccc1)C(=O)c1ccccc1S2	none (no result: gsp antagonist, gsp ag, p53 reactivation, Tb PFK block)
CCOC(=O)c1cc(-c2ccccc2)n(CC(=O)N(C)c2ccc(OC)cc2)c1C	RXFP1 antag -74 (no result: gsp antagonist, gsp ag, p53 reactivation, Tb PFK block)
Cc1c(-c2ccccc2Br)nc2ccccc2c1C(=O)O	none (no result: RXFP1 agonist, p53 reactivation, Tb PFK block)
CCCCN1C(C(=O)c2ccccc2)=C(OC(C)=O)c2ccccc2S1(=O)=O	RXFP1 antag -63 (no result: gsp antagonist, gsp ag, p53 reactivation, Tb PFK block)
Cc1ccc(NC(=O)C(C)c2ccc([N+](=O)[O-])cc2)cc1Cl (stereo unspecified)	none
CCC(C)S(=O)(=O)c1oc(-c2ccc(F)cc2)nc1S(=O)(=O)c1ccc(F)cc1 (stereo unspecified)	RXFP1 antag inconclusive (no result: gsp antagonist, gsp ag, p53 reactivation, Tb PFK block)
Cc1cc(OC(C)C(=O)N2CCC(c3nc4ccccc4o3)CC2)ccc1Cl (stereo unspecified)	RXFP1 antag -62 (no result: gsp antagonist, gsp ag, p53 reactivation, Tb PFK block)
COc1cccc(N2CCN(c3cnc4ccccc4n3)CC2)c1	gsp antagonist 45µM
CCOc1ncccc1C(=O)OC(C)C(=O)NC(=O)NC1CCCCC1 (stereo unspecified)	gsp ag 6.3µM
COCCCNC(=O)C1CCC(CNS(=O)(=O)c2ccc3c(c2)CC(C)N3C(=O)C2CC2)CC1 (stereo unspecified)	none
CCCCCCCCCn1c2c(c(=N)c3c1CCC3)CCC2	RXFP1 antag -70
Cc1cc(C(=O)CSc2nc3ccccc3c(=O)n2C)c(C)n1Cc1ccc2c(c1)OCO2	gsp antagonist inconclusive, RXFP1 agonist 20µM
CN(C)CCCNC(=S)NCC(c1ccc(Cl)cc1Cl)c1c[nH]c2ccccc12 (stereo unspecified)	RXFP1 antag -61
N#C/C(=C\c1ccc(O)c([N+](=O)[O-])c1)c1nc2ccccc2s1	gsp antagonist 35µM
O=C(CCc1ccccc1)Nc1ccc(S(=O)(=O)N2CCCC2)cc1	none
CN1c2ccccc2C(=O)NC1c1ccc([N+](=O)[O-])s1 (stereo unspecified)	none
COc1ccc(-c2csc(NC(C)=O)n2)cc1OC	none
Cc1ccc(C)c(-n2cc(CNCCCn3cccn3)c(-c3ccccc3)n2)c1	none

Screening results (PubChem BioAssay)
